HSF1 inhib – HSF1 inhibition. NIH3T3-HGL HSE-luciferase, MG132-induced, luminescence 8 h; stronger effect = lower value. activity change, negative = inhibition, % at 7.5 µM (by protocol). 300,000 compounds, 0.77% hits;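 active means more than half of replicate wells show activity change below -50%, luminescence cut by over half; inconclusive means some wells, but at most half, below -50%; inactive means no replicate well below -50%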;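 further: luciferase reports HSF-1 transcriptional activity via heat shock element; 0% = median of DMSO wells and -100% = zero luminescence signal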
HSF1 activator – increases HSF-1 driven luciferase reporter signal | NIH3T3-HGL HSF-1 luciferase reporter, MG132, 8 h; 100% = twice DMSO control signal | activation, % at 9 µM | 300,000 compounds, 1.7% hits;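 active means mean replicate activation of at least 50% with a set share of replicates each reaching 50%; inconclusive means only one of those two conditions met; inactive means mean below 50% and too few replicates reaching it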;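 further: 0% = median of the neutral control wells and 100% = twice that signal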
esBAF inh – blocks esBAF chromatin remodeling in mouse ES cells | Bmi1-luciferase knock-in reporter, 24 h; 100% = twice the neutral-well signal | AID 602393 | reporter increase, % at 12.5 µM | 350,000 compounds, 2% hits; in the data active means activation above about 40%; inconclusive means no clear call, values can overlap the other calls;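 further: 0% = median of the plate's neutral control wells and 100% = double that signal; a rise in the Bmi1 reporter signal indicates esBAF inhibition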
Wnt bcat act – activates Wnt/beta-catenin signaling in a reporter cell assay; activator, plate reader; 300,000 compounds, 1.2% hits; AID 743398; activation, % at 9.35 µM; in the data active means activation above about 30%, passing the limit was not always enough; inconclusive means no clear call, values can overlap the other calls;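 further: 0% = neutral control wells and 100% = positive control wells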
MITF TRPM1 HTS – MITF TRPM1 promoter activation in melanoma cells. activation, % at 12.5 µM. SK-MEL-5 TRPM1-promoter luciferase, 24 h; % of positive control, neutral wells = 0. 300,000 compounds, 0.75% hits;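 active means mean activation of at least 80% with every replicate also reaching 80%; inconclusive means mean reaches 80% but some replicate falls short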;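 further: 0% = neutral control wells and 100% = parthenolide positive control wells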
* marks the source's active call; other numbers are inactive results; ? = inconclusive; . = no result shown. An excerpt weighted towards active compounds, which were near 3.8% of everything screened.

SMILES	HSF1 inhib	HSF1 activator	esBAF inh	Wnt bcat act	MITF TRPM1 HTS
COc1ccc(CC(=O)NCC(=O)Nc2ccccc2Br)cc1	9.8	56.0*	-0.4	1.3	.
CCCc1c(O)nc(SCC(=O)N2CCCCC2)[nH]c1=O	-4.5	-0.9	7.7	-2.3	.
O=c1[nH]c(-c2ccc(O)cc2)nc2scc(-c3cccs3)c12	22.8	35.4	60.6*	-2.6	113.7*
NC(=O)C(=O)N/N=C1\CCc2ccccc21	-3.4	2.7	48.4*	33.1*	28.8
Cc1ccc(S(=O)(=O)Nc2ccc3c(c2)C(=O)N([C@@H](C)CO)C[C@@H](C)[C@H](CN(C)C(=O)Nc2ccccc2)O3)cc1	.	.	-2.0	.	.
c1ccc2[nH]c(NCc3ccc4c(c3)OCO4)nc2c1	21.3	54.9*	37.9	.	63.3
COc1ccc(CN(C)C[C@@H]2OCCCC[C@@H](C)Oc3ccc(NC(=O)Nc4c(C)noc4C)cc3C(=O)N([C@H](C)CO)C[C@H]2C)cc1	.	.	6.9	.	.
C[C@H]1CCCCO[C@@H](CN(C)S(=O)(=O)c2cn(C)cn2)[C@@H](C)CN([C@@H](C)CO)C(=O)c2cc(NS(=O)(=O)c3cn(C)cn3)ccc2O1	.	.	-1.2	.	.
C[C@@H]1CCCCO[C@H](CN(C)C)[C@@H](C)CN([C@@H](C)CO)C(=O)c2cc(NC(=O)Cc3ccccc3)ccc2O1	.	.	-9.5	.	.
Cc1cccc(/C=C(\C(=O)C(=O)O)c2ccc3ccccc3n2)c1	26.0	13.5	49.9*	14.8	6.3
CC(C)NC(=O)Nc1ccc2c(c1)CC(=O)N([C@H](C)CO)C[C@@H](C)[C@H](CN(C)Cc1ccc(-c3ccccc3)cc1)O2	.	.	0.5	.	.
C[C@H]1CCCCO[C@H](CN(C)S(C)(=O)=O)[C@@H](C)CN([C@@H](C)CO)C(=O)c2cc(NS(C)(=O)=O)ccc2O1	.	.	0.9	.	.
Cc1ccc(-c2cnn3c(N4CCOCC4)cc(C)nc23)cc1	-67.8*	-68.4	-29.3	7.3	43.2
O=C(N[C@H]1CC[C@@H](CCn2cc(-c3ccccn3)nn2)O[C@@H]1CO)c1ccccc1	.	.	-8.3	.	.
C/[N+]([O-])=C\C1C(=O)CC(C)(C)CC1=O	-54.5*	-62.7	.	-3.1	5.0
CC(=O)Nc1sc2c(c1C#N)CCCCC2	.	.	12.8	10.5	0.1
Cc1cc(C(F)F)n2nc(C(=O)Nc3cccc(C(F)(F)F)c3)nc2n1	50.7	80.7*	.	.	0.1
Cc1nnc(NC(=O)c2ccc(-c3ccc(Cl)cc3)o2)s1	7.2	18.1	15.8	-1.8	11.0
Nc1[nH]c(N=NC(=O)c2ccccc2)c2ccccc12	24.1	22.7	.	5.1	1.2
Cc1ccc(C(=O)Nc2sc3c(c2C#N)CCCCC3)cc1C	5.7	-9.3	.	.	119.0*
Cc1cccc(CCNc2nc3ccccc3n3nnnc23)c1	-0.2	19.3	9.5	-2.3	15.3
Cc1cc2ncn(C(=O)N3CCC(C)CC3)c2cc1C	14.5	17.1	54.4*	.	48.3
Cc1noc(C)c1S(=O)(=O)Nc1ccc2c(c1)CC(=O)N([C@H](C)CO)C[C@H](C)[C@H](CN(C)C(=O)Nc1ccc3c(c1)OCO3)O2	.	.	1.0	.	.
CN1CCN(C(=O)C[C@H]2CC[C@@H]3[C@H](COC[C@H](O)CN3C(=O)C3CC3)O2)CC1	.	.	-3.6	.	.
O=C(NCC1CCCO1)c1ccc2[nH]c3c(c2c1)CCCC3 (stereo not drawn)	.	.	44.5*	4.5	41.0
SMILES	HSF1 inhib	HSF1 activator	esBAF inh	Wnt bcat act	MITF TRPM1 HTS
OCCC1CN(Cc2c(O)ccc3ccccc23)CCN1CCc1ccccc1 (stereo not drawn)	167.2	215.6*	.	-2.3	-21.7
CCCC(=O)N/C(N)=N/c1nc2ccccc2o1	29.0	45.2	.	46.4*	87.6*
COc1ccc2nc(NC(=O)CN3CCN(C)CC3)sc2c1	-2.7	19.4	10.2	.	17.6
C[C@H]1CCCCO[C@@H](CN(C)C(=O)Nc2ccc3c(c2)OCO3)[C@@H](C)CN([C@@H](C)CO)C(=O)c2cc(NC(=O)Nc3ccc(C(F)(F)F)cc3)ccc2O1	.	.	12.5	.	.
Cc1nc2ccc(NC(=O)Cc3cccs3)cc2s1	16.7	38.0	70.8*	61.3*	88.1*
Cc1ccc(-c2nnc(-c3ccccc3)o2)cc1	16.9	24.0	.	.	-0.4
C=CCc1c(C)nc2c(-c3ccccc3)cnn2c1N1CCOCC1	-44.5	-54.8	83.8*	40.2*	75.9
O=C1/C(=C/c2cccs2)SC(=S)N1CCC(=O)N1CCCCC1CCO (stereo not drawn)	0.2	2.0	59.5*	8.5	34.6
COc1cc(-n2nc(C)c3c2OC(N)=C(C#N)C3c2ccccc2)c(Cl)c(Br)c1O (stereo not drawn)	52.5	78.2*	9.5	-1.4	.
Cc1c(C(=O)NCc2cccs2)oc2ccc(S(=O)(=O)N3CCOCC3)cc12	0.0	19.7	-0.5	-3.7	4.6
CC(C)[C@@H](N)C(=O)NCC1CCC(C(=O)N[C@@H](Cc2ccccc2)C(=O)O)CC1 (stereo partly drawn)	-4.3	8.5	1.3	-0.2	12.1
O=c1c2ccccc2nc(N/N=C/c2ccc(O)cc2)n1O	-18.4	22.4	46.8*	.	37.8
O=C(O)c1ccc(Nc2nc3c(s2)CCCC3)cc1	.	.	.	-2.9	-64.0
CCOC(=O)c1c(C)[nH]c(C(=O)OCC(=O)Nc2ccc(Cl)cn2)c1C	.	.	-1.2	0.5	6.5
N/C(=N\OC(=O)c1ccco1)c1ccccc1	19.9	54.6*	?	35.6*	94.8*
COc1ccc(NC(=O)N2CCc3ccccc3C2)c(OC)c1	9.7	2.8	54.1*	10.6	16.6
CCN(CC)CCN(C(=O)C1=COCCO1)c1nc2cc3c(cc2s1)OCO3	18.9	23.3	.	-0.9	-0.5
Cc1ccc2nc(SCC(=O)c3cc(C)n(C)c3C)[nH]c2c1	5.0	20.3	.	.	5.1
CCOC(=O)N/N=C\C=C\c1ccc2c(c1)OCO2	11.2	19.7	.	49.7*	72.9
COc1ccc(NC(=O)N(C)C[C@@H]2Oc3ccc(N(C)C)cc3CC(=O)N([C@@H](C)CO)C[C@@H]2C)cc1	.	.	0.8	.	.
C[C@@H]1CN([C@H](C)CO)C(=O)c2cc(NC(=O)c3ccncc3)ccc2O[C@@H](C)CCCCO[C@@H]1CN(C)S(=O)(=O)c1ccc(F)cc1	.	.	-5.2	.	.
Oc1ccc(C2=NN(c3ccccc3)C(c3ccc(F)cc3)C2)cc1 (stereo not drawn)	-74.8*	-79.8	5.3	-0.6	-4.1
Clc1ncnc2c1oc1ccccc12	11.1	15.7	51.6*	66.5*	7.5
O=C(c1cnc(Cc2c[nH]c3ccccc23)c(I)c1)N1CCCCC1	.	.	49.5*	6.8	.
O=C(/C=C/c1ccc([N+](=O)[O-])cc1)N1CCN(Cc2ccccc2)CC1	-3.0	-2.2	6.2	0.1	-0.5
SMILES	HSF1 inhib	HSF1 activator	esBAF inh	Wnt bcat act	MITF TRPM1 HTS
O=c1c2ccccc2oc2cc(C#CC3(O)CCCCC3)ccc12	-80.8*	-83.8	-61.9	-15.8	-45.6
C[C@@H]1CN([C@@H](C)CO)C(=O)c2cc(NC(=O)c3ccncc3)ccc2O[C@@H](C)CCCCO[C@H]1CN(C)C(=O)CCCN(C)C	.	.	-1.8	.	.
CCNC(=O)C[C@H]1CC[C@@H]2[C@@H](COc3ccc(NC(=O)Nc4ccc(F)cc4)cc3C(=O)N2C)O1	.	.	-0.3	.	.
COC(=O)c1c(C)[nH]c(C=O)c1-c1ccccc1	-3.2	-4.0	.	13.8	.
Cc1nn(-c2ccccc2)c2c1C(c1ccncc1)C(C#N)=C(N)O2 (stereo not drawn)	1.5	25.6	.	.	-9.6
COc1ccc(C(=O)CSc2ccccc2C(=O)O)cc1	12.2	23.2	.	43.5*	-6.4
C[C@H](CO)N1C[C@H](C)[C@H](CN(C)Cc2ccncc2)Oc2ncccc2C1=O	.	.	1.1	.	.
